nsP2pro inh = Primary qHTS for inhibitors of NSP2Pro chikungunya virus (CHIKV); Potency, µM (doses to about 24.9 µM), without a hit: at the top dose activity change, negative = inhibition, hits mostly inhibitors; Polyprotein P1234 (Chikungunya virus (strain S27-African prototype)), Q8JUX6; 1.1% of 31,000 active; FRET peptide cleavage, nsP2pro, fluorescence 1 h; AID 1964107, 2024; also: nearly all actives have a fitted effect of over 60% in size
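Enzyme 150 nM, substrate 2.5 uM (both final); Tris-HCl 10 mM pH 8.0 + 0.01% Tween 20; cpd up to 25 uM, 7 pts; 15 min preinc., 1 h RT; fluorescence ex 525/em 598.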
CHIKV nsP2 cell = Secondary cell base assay for inhibitors of NSP2Pro Chikungunya virus (CHIKV); AID 1964100, 2024; 10% of 450 active; Potency, µM (highest dose often 51.1 µM), without a hit: top-dose activity change, negative = inhibition, hits mostly inhibitors; shares compounds with nsP2pro inh; cell-based CHIKV nsP2 protease reporter assay; also: nearly all actives have a fitted effect of over 70% in size
CHIKV NSP2 FL = Selectivity profile for inhibitors of NSP2Pro chikungunya virus (CHIKV): Full length NSP2 enzyme counterscreen (CHIKV-NSP2); shares compounds with nsP2pro inh; Full-length CHIKV NSP2 protease enzymatic counterscreen; Potency, µM (doses to about 50.7 µM), for inactives: at the highest dose activity change, negative = inhibition, actives largely listed as inhibitors; 39% of 410 active; also: nearly all actives have a fitted effect of over 65% in size
Furin counterscr = Selectivity profile for inhibitors of NSP2Pro chikungunya virus (CHIKV): Human furin counterscreen; Potency, µM (doses to about 50.6 µM), for the others: at the highest dose activity change, negative = inhibition, most hits filed as inhibitors; shares compounds with nsP2pro inh; 6% of 410 active; Recombinant human furin enzymatic counterscreen, fluorogenic substrate
NS23 peptide cs = Selectivity profile for inhibitors of NSP2Pro chikungunya virus (CHIKV): Endogenous NS2/3 peptide Counterscreen. shares compounds with nsP2pro inh. Purified CHIKV nsP2 protease, endogenous NS2/3 peptide cleavage. Potency, µM (top dose mostly 51 µM), without a hit: top-dose activity change, negative = inhibition, usual class: inhibitors. 34% of 410 active; also: nearly all actives have a fitted effect of over 55% in size
Papain counter = Selectivity profile for inhibitors of NSP2Pro chikungunya virus (CHIKV): Papain Counterscreen. shares compounds with nsP2pro inh. purified papain protease activity, enzymatic inhibition. Potency, µM (titrated, usually from 51 µM), for inactives: top-dose activity change, negative = inhibition, hits mostly inhibitors. 5% of 410 active
nsP2pro conf qHTS = Confirmatory qHTS for inhibitors of NSP2Pro chikungunya virus (CHIKV). shares compounds with nsP2pro inh. CHIKV nsP2 protease enzymatic activity, qHTS. Potency, µM (doses to about 25.5 µM), without a hit: at the top dose activity change, negative = inhibition, actives largely listed as inhibitors. 43% of 410 active. AID 1964105, 2024; also: nearly all actives have a fitted effect of over 75% in size
HCV NS3 4A cs = Selectivity profile for inhibitors of NSP2Pro chikungunya virus (CHIKV): NS34A-HCV Counterscreen | 20% of 410 active | shares compounds with nsP2pro inh | Potency, µM (series often up to 50.9 µM), usual class: inhibitors | HCV NS3/4A protease biochemical counterscreen; also: nearly all actives have a fitted effect of over 55% in size
Starred values were filed as active, the others as inactive; i = inactive; u = inconclusive; [ ] = remark or other dose. The full list was thinned out, with hits kept by preference. Calls follow the shape of the full dose curve. % is scaled to controls: 0 for no effect and ±100 for the full control effect; potency is read from the fitted curve at half-maximal effect.

SMILES	nsP2pro inh	others
CCCOC(=O)c1ccccc1	-4%
O=C(NCCCc1ccccc1)C1CCCCN1Cc1ccc(-c2ccsc2)cc1 (stereo unspecified)	i
CSc1ncc(Cl)c(C(=O)NCc2ccc(C)cc2)n1	-3%
COCC(=O)N[C@@H]1CCC[C@@H](C(=O)NC2CC2)CC(=O)N(C)C1	i
Cc1cccc(N(C)C(=O)CN(C)S(=O)(=O)c2ccc3[nH]c4c(c3c2)CCCC4)c1	u	CHIKV nsP2 cell=-4%
CC1(C(=O)O)CCCC2(C)C3CCC4CC3(CCC12)CC4(O)CO (stereo unspecified)	24%
COc1cccc(NC(=S)N2CCN(c3cccc(Cl)c3Cl)CC2)n1	-13%
O=C(Nc1ccc(S(=O)(=O)Nc2nccs2)cc1)c1ccnc2ccccc12	-16%
COc1cccc(CNC(=O)NC2CCc3n[nH]c(=O)n3CC2)c1 (stereo unspecified)	5%
O=C1CCCC2=C1C(c1ccc(F)cc1)N=C(Nc1nc3ccccc3o1)N2 (stereo unspecified)	i
O=C1c2ccccc2NC(c2ccc(-c3cccs3)o2)N1O (stereo unspecified)	5.6µM*	CHIKV nsP2 cell=-30%;CHIKV NSP2 FL=32%;Furin counterscr=-14%;NS23 peptide cs=4%;Papain counter=-5%;nsP2pro conf qHTS=34%;HCV NS3 4A cs=i
O=C1CCN(Cc2cccc(F)c2)CCCOCCN1	0%
O=C(NCc1cccs1)c1cc(C2CC2)nc2onc(C3CCCNC3)c12 (stereo unspecified)	-7%
CC(C)N1C[C@@H](COCc2ccccc2)[C@H](c2ccccc2)[S+]1(=O)[O-]	-5%
C=CC(=O)N1CCCN(c2cc(NCCC(=O)O)nc(-c3ccccn3)n2)CC1	136%
CC(=O)O[C@@H]1CC2C(C)(C)C(=O)C=C[C@]2(C)C2CC[C@]3(C)C(=CC(=O)O[C@H]3c3ccoc3)[C@@]21C (stereo partly specified)	2%
CCOc1ccccc1CN1CCC2(CCN(C(=O)Cc3ccccn3)CC2)Oc2ccccc21	-4%
C/C(=N\NC(=O)C(NC(=O)c1ccccc1)c1n[nH]c(=O)c2ccccc12)c1cccc(Br)c1 (stereo unspecified)	9.9µM*	CHIKV nsP2 cell=41%;CHIKV NSP2 FL=-2%;Furin counterscr=-8%;NS23 peptide cs=-18%;Papain counter=-15%;nsP2pro conf qHTS=-8%;HCV NS3 4A cs=i
O=C1c2ccccc2NC(c2ccc(Br)o2)N1O (stereo unspecified)	1%
O=C(NCC(=O)N1CCCC1)Nc1ccc2ccccc2c1	u	CHIKV nsP2 cell=-3%;CHIKV NSP2 FL=u;Furin counterscr=-5%;NS23 peptide cs=-25%;Papain counter=-1%;nsP2pro conf qHTS=-14%;HCV NS3 4A cs=i
O=C(O)c1ccnc2cc(C(OCCCN3CCCCC3)c3ccccc3Cl)[nH]c12 (stereo unspecified)	18%
CC(=O)NCCCC(=O)N1CCC2(CC1)CN(S(C)(=O)=O)Cc1ccccc1O2	-16%
Cc1ccccc1C(C(=O)NC1CCCCC1)N(C(=O)Cn1cnc2ccccc21)c1cccc(F)c1 (stereo unspecified)	-3%
O=C(COc1ccccc1)N1C[C@@H]2C[C@H](C1)c1c(NS(=O)(=O)c3ccccc3)ccc(=O)n1C2	u	CHIKV nsP2 cell=4%;CHIKV NSP2 FL=16µM*;Furin counterscr=-4%;NS23 peptide cs=u;Papain counter=-3%;nsP2pro conf qHTS=u;HCV NS3 4A cs=u
COc1ccc(CN(Cc2ccco2)C(=O)COc2ccccc2Cl)cc1	-16%
SMILES	nsP2pro inh	others
CSc1nc2c(c(=O)[nH]1)C(c1cccc(F)c1F)CC(=O)N2 (stereo unspecified)	-27%
Cn1nnnc1SCCNCc1ccccc1OCc1ccccc1F	-23%
Cc1ccnc(NC(=S)N2CCN(c3ccc(Cl)c(Cl)c3)CC2)c1	i
COc1ccc(-n2ncc3c2CCCC3NC(=O)c2ccc3ncccc3c2)cc1 (stereo unspecified)	u	CHIKV nsP2 cell=21µM*;CHIKV NSP2 FL=u;Furin counterscr=-4%;NS23 peptide cs=-14%;Papain counter=-9%;nsP2pro conf qHTS=6%;HCV NS3 4A cs=u
O=C(NCC1(COc2ccc(C(F)(F)F)cn2)C[C@@H](O)[C@@H](O)C1)c1cnccn1 (stereo partly specified)	i
CN(CC(O)CO)C(=O)c1c(I)c(NC(=O)C(CO)CO)c(I)c(C(=O)N(C)CC(O)CO)c1I (stereo unspecified)	-7%
COc1cc2nc(N3CCC(N4CCCCC4)CC3)nc(NC3CCCCCC3)c2cc1OC	27%
COc1ccc(C(=O)n2nc(-c3ccc(Cl)cc3)nc2NCc2ccco2)cc1	-14%
CN1C(=O)[C@]23CC4C(C)(C)[C@@]5(C[C@@]41CN2CC[C@@]3(C)O)C(=O)Nc1c5ccc2c1OC=CC(C)(C)O2 (stereo partly specified)	19%[10 µM]

High-throughput results deposited in PubChem BioAssay by National Center for Advancing Translational Sciences (NCATS).
